In general, inhibition refers to the change of the read-out against control, counted positive when it falls.

We go through 91 compounds from PubChem BioAssay AID1645860 (Buhrlage Lab, Dana-Farber Cancer Institute and Novartis …, 2021).

Among all 47,000 compounds or so, about 2,500 (5.3%) were called active. Only a selection was taken, and actives are over-represented in it overall. A number with no mark means an inactive call. Cut-off read from the data, not from the text of the source: active = inhibition above about 30%; inactive = the rest.

The target of this assay is Ubiquitin carboxyl-terminal hydrolase 30 (Homo sapiens) (UniProt Q70CQ3). Put plainly: blocks human USP30 ubiquitin-rhodamine cleavage (AID 1645860). Particulars: purified USP30, Ub-rhodamine cleavage fluorescence; at 25 µM; hits give high values.
Chain of Ubiquitin carboxyl-terminal hydrolase 30 (Homo sapiens) (Q70CQ3 whole entry, looked up): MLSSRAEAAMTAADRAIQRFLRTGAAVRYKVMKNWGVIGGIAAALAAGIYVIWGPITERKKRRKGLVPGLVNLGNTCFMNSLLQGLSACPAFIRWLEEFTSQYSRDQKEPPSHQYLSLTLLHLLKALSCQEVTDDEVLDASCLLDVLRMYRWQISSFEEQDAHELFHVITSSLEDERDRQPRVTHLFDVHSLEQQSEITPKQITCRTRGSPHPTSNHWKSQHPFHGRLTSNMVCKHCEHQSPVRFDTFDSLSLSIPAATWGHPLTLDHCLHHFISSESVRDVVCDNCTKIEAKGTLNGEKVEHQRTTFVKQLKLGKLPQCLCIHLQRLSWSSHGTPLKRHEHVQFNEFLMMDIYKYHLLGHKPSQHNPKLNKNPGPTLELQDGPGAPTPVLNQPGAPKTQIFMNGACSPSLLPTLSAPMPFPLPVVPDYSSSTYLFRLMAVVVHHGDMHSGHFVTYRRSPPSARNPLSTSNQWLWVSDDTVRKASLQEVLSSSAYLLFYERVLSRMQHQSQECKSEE
Regarding `CC(C)c1ccc(NC(=O)C[n+]2cc(-c3ccc(F)cc3)n3c2CCC3)cc1`, the inhibition is 41.8% (active).
Regarding `COc1ccc(N(CC(=O)NCc2ccco2)S(=O)(=O)c2ccccc2[N+](=O)[O-])c(OC)c1`, the inhibition was 3.13%.
For `COc1cccc(OCC(=O)N2CC(=O)Nc3ccccc32)c1`, the inhibition was -14.6%.
For `Cc1noc(C)c1CC(=O)N1CCN(S(=O)(=O)c2ccc(C3CCCCC3)cc2)CC1` the value was 29.4%; for `O=C(COC(=O)c1ccc(F)c(S(=O)(=O)N2CCOCC2)c1)NCc1ccc2c(c1)OCO2`, -3.24%; for `CC1(C)Cc2nc(-c3ccccc3)nc(SCC(=O)Nc3cccc4ccccc34)c2CO1`, -6.78%.
Regarding `O=C(NCc1ccncc1)C1CC(=O)N(c2cccc(C(F)(F)F)c2)C1` (stereo unspecified), the inhibition was 0.292%.
For `COCCN1C(=O)CCc2cc(NS(=O)(=O)c3cc(C)cc(C)c3)ccc21` the value was -16.1%; for `Cc1ccc(CNC(=O)c2ccc(-c3cncnc3)nc2)cc1C`, -42.8%.
For `COc1cccc(-c2nnc(-c3ccc(-n4ccnc4)nc3)o2)c1` the value was -12.7%.
For `Cc1ccc(-n2cc(-c3noc(C(=O)Nc4ccc(F)cc4C)n3)nn2)cc1` the value was 36.9% (active); for `O=C1COc2ccccc2N1Cc1noc(-c2ccccc2)n1`, 11.5%; for `Cc1ccccc1-c1nc(-c2cn(CC(=O)Nc3ccccc3)cn2)no1`, -44.4%.
In the case of `Cc1ccc(N(C)C(=O)CCn2cnc3ccccc3c2=O)cc1`, the inhibition is -5.01%.
Next, `O=C(Nc1cccc(-c2cccc(F)c2)c1)C1CCN(Cc2cccc3c2OCO3)CC1`: 36.9% (active); `CCC(Oc1ccccc1)C(=O)NCc1ccc2c(c1)OCO2` (stereo unspecified): 21.1%.
Next, `O=C(Nc1cc(=O)[nH]c2nc(CCc3ccccc3)nn12)c1ccc(F)cc1`: -74.9%.
Next, `CCOCCCNc1ncnc2c1sc1nc(N3CCOCC3)c3c(c12)CC(C)(C)OC3`: -0.00409%; `COc1cccc(C(=O)NCc2ccc(-c3nc4cnccc4o3)cc2)c1`: 30.7% (active).
As to `O=C(Nc1ccc2sc(NC(=O)C3CCCCC3)nc2c1)NC1CCCC1`, the inhibition was 0.0388%.
Next, `O=C(Nc1ccc(N2CCN(c3ccccc3)C2=O)nc1)c1ccc2c(c1)OCO2`: -9.55%; `Cc1c(S(=O)(=O)N2CCCCC2)c(C)n(C)c1-c1nnc(C2CCC2)o1`: 3.55%.
Next, `Cc1cncc(C2CCCN(C(=O)CCc3cc(Cl)no3)C2)n1` (stereo unspecified): -18.4%; `COc1ccc(-c2noc(-c3cccc(OCC(=O)NC(C)C)c3)n2)cc1`: -1.09%.
For `CN1CC(=O)N(C2CCCNC2)Cc2c(NC3CCc4ccccc43)ncnc21` (stereo unspecified) the value was 69.8% (active).
Consider `Cc1ccccc1OCC(=O)Nc1c(C)nc2scc(C)n2c1=O`, for which the inhibition is 2.51%.
Next, `COc1cc(Cl)c(NC(=O)c2cc(-c3ccccn3)n[nH]2)c(OC)c1`: 31.5% (active).
Take `CC(C)NC(=O)CN1C(=O)CC(C)Sc2ccc(S(=O)(=O)N3CCCCC3)cc21` (stereo unspecified): the inhibition was 86.3% (active).
Next, `O=C(C1CCCCC1)N1CCC(c2nc3c(nnn3Cc3cccc(F)c3)c(=O)[nH]2)CC1`: 19.3%; `Cn1ncc2c1CCCN(C(=O)Cc1ccccc1F)C2`: 10.7%; `Cc1cccc2c1N(C(=O)Nc1ccc(OCc3ccccc3)cc1)CCC2`: 16.1%.
For `CCOc1ccc(S(=O)(=O)N2CCCCC2)cc1NC(=O)c1ccc(C#N)cc1` the value was 11.5%; for `Cc1cc2oc(=O)cc(CN3CCN(Cc4ccccc4)CC3)c2cc1C`, 3.27%.
For `Cc1c(C)n2c(SCC(=O)N(C)c3ccccc3)nnc2[nH]c1=O` the value was 6.75%; for `O=C1NCCCC12CCN(Cc1cnc3ccccc3n1)CC2`, 10.3%.
Regarding `O=C(O)C1(Cc2nc3ccccc3s2)CCCCC1`, the inhibition was 11.5%.
Next, `O=C(Nc1ccccc1)c1ccc2c(c1)OCCCO2`: 3.42%; `CCCc1cc(=O)oc2cc(OC(=O)C3CCN(C(=O)c4ccc(Cl)cc4)CC3)ccc12`: 29.6%; `Cc1nc(-c2ccc(C)c(S(=O)(=O)NC3CCCC3)c2)cs1`: -1.27%.
With `CNC(=O)NC1CCN(c2nc3cccnc3n(Cc3ccc(C)cc3)c2=O)CC1`, the inhibition was -0.331%.
For `COc1cc(NC(=O)C2CCCCC2)c(OC)cc1NC(=O)CCC(=O)N1CCCCC1` the value was -281%; for `COc1cccc(NC(=O)Cn2c(C)cc(C)c2-c2nc(C(C)C)no2)c1`, -10.3%; for `COc1ccc(C(CNC(=O)c2oc3ccccc3c2C)N2CCOCC2)cc1` (stereo unspecified), 0.732%.
For `COc1ccc(NC(=O)CSc2cn(Cc3ccccc3C)c3ccccc23)c(OC)c1` the value was 8.78%; for `CSc1ccccc1NC(=O)c1ccc(N2CCCC2)nn1`, 77.3% (active); for `COc1cccc(NC(=O)N2CC[C@H]3N(C)CC[C@@]3(C(=O)N3CCCC3)CC2)c1`, -23.3%.
Next, `COc1ccccc1NC(=O)C1=C(C)Nc2ncnn2C1c1ccc(C)o1` (stereo unspecified): -6.73%.
Consider `COc1ccccc1Nc1nc(-c2cnc(N3CCCC3)nc2C)cc(=O)[nH]1`, for which the inhibition was 23.2%.
For `COc1cc(NS(=O)(=O)c2ccc3c(c2)N(C)CCO3)cc(OC)c1` the value was 0.0144%; for `CC(NC(=O)c1ccc(S(=O)(=O)Nc2ccccc2)cc1)c1ccc(S(N)(=O)=O)cc1` (stereo unspecified), 11.3%; for `Cc1cc(C)n(-c2ccc(C(=O)NCC(c3ccccc3)c3c[nH]c4ccccc34)cc2)n1` (stereo unspecified), -19.5%.
For `COCCn1c(=O)[nH]c2cc(C(=O)NCCNc3ccc([N+](=O)[O-])cc3C#N)ccc2c1=O` the value was -7.15%.
For `COc1ccc(CCNC(=O)Cn2c(=O)n(CC3CCC(C(=O)NC4CCCC4)CC3)c(=O)c3ccccc32)cc1OC` (stereo unspecified) the value was 16.9%; for `Cc1cc(C)n(-c2ccc(C(=O)Nc3ccccc3C(C)C)nn2)n1`, 34.9% (active).
Regarding `COc1cccc(NC(=O)CSc2nc(-c3ccco3)nc3cc(=O)[nH]n23)c1`, the inhibition is -50.3%.
Regarding `Cc1cc(-c2nnc(SCC(=O)Nc3ccc(Br)c(C)c3)n2N)n[nH]1`, the inhibition is 71.5% (active).
Next, `Cc1ccc(F)c2c(=O)c3c([nH]c12)CCN(CC(=O)Nc1cccc(C#N)c1)C3`: -178%.
As for `Clc1cc2nc(N3CCN(c4ccccn4)CC3)c3nncn3c2cc1Cl`, the inhibition is 36.4% (active).
Regarding `COc1ccc(CN[C@H]2[C@H](O)[C@H](O)C[C@@H]2c2ccccc2)cn1`, the inhibition is -17.6%.
For `CC(=O)CCCSc1ncnc2c1sc1nc(N3CCOCC3)c3c(c12)CC(C)(C)OC3` the value was 36.7% (active).
With `Cc1ccccc1NC(=O)Cc1csc2nc(-c3ccc(F)cc3)cn12`, the inhibition is 88.4% (active).
For the compound `CC1CCN(S(=O)(=O)N2CCCC(C(=O)Nc3cc(F)ccc3F)C2)CC1` (stereo unspecified), the inhibition is 18.2%.
Next, `Cc1oc(-c2ccccc2)nc1C(=O)N(C)Cc1cccc(Cl)c1Cl`: -7.53%; `COc1ccccc1CCNC(=O)c1cccc(N2C(=O)C(C)(C)CS2(=O)=O)c1`: -7.58%.
Next, `O=C(COc1ccc2oc3c(c2c1)CCCC3)Nc1ccccn1`: 48.3% (active).
For `CCn1c2ccccc2n2c(S(=O)(=O)Cc3ccccc3)nnc12` the value was 5.02%; for `Cc1nc(C2CCN(C(=O)C(C)(C)C)CC2)cc(N2CC3(CCOCC3)OC2=O)n1`, 6.69%.
Turning to `O=C(c1cccnc1)N1CCN(c2cc(-c3ccccc3)[nH]n2)CC1`, the inhibition is 12.7%.
Next, `CC(=O)Nc1ccc(C(=O)NCCn2c(C)nc3ccccc32)cc1`: 27.4%.
For `COCCn1cnc2c(-c3ccccc3)cn(CC(=O)NCc3ccc(F)cc3)c2c1=O` the value was -1.66%; for `Cc1ccc(C(C)C(=O)N2CCC(c3nc4ccccc4cc3C(N)=O)CC2)cc1` (stereo unspecified), -3.47%.
For `Cc1noc(C)c1CSc1ccccc1C(=O)N(C)Cc1ccc2c(c1)OCO2` the value was 25.1%; for `CN1CCOc2cc(S(=O)(=O)N(C)Cc3ccccc3)ccc21`, 29.5%; for `O=C(NCc1ccc2c(c1)OCO2)C1=CCN(Cc2ccccc2)CC1`, -38.4%.
Regarding `Cc1nn(-c2ccccc2)c2c1c(C)c(CCC(=O)N1CCN(c3ccc(F)cc3)CC1)c(=O)n2C`, the inhibition was -7.59%.
Next, `CN(C)C(=O)C1CN(C(=O)c2n[nH]c3c2CCCC3)CC12CCOCC2` (stereo unspecified): -5.3%.
For `COc1ccc(-n2c(SCC(=O)OC(C)C)nnc2-c2ccccn2)cc1` the value was 16.8%; for `CC(C)(C)OC(=O)N1CCC2(CC1)NC(=O)C1(CCCCC1)N2`, 16.4%; for `CC(C)N1CCN(C(=O)c2n[nH]c3c2CCCC3)CC1`, -5.42%.
Consider `CCC(=O)N1CCc2cc(S(=O)(=O)NC(Cc3ccccc3)C(=O)Nc3ccccc3OC)ccc21` (stereo unspecified), for which the inhibition was -0.729%.
`Cc1cccc(NC(=O)Cn2c(C)ccc(NC(=O)Nc3cccc(C)c3)c2=O)c1`: the inhibition is 34.8% (active).
`Clc1ccc(C[n+]2cc(-c3ccc(Cl)cc3)n3c2CCC3)cc1`: the inhibition was 34.1% (active).
For `CCCC(=O)Nc1nc2ccc(CCC(=O)NCc3ccc(F)cc3)cc2s1` the value was -10.2%; for `O=C(O)c1ccc(S(=O)(=O)N2CCC(Cc3ccccc3)CC2)cc1`, -5.01%.
Next, `O=C(C1CCCCC1)N1CCCC(c2ccnc3ncnn23)C1` (stereo unspecified): 21.7%; `CC(C)Cc1cc(-c2nn3c(-c4ccccc4Cl)nnc3s2)n[nH]1`: 40.6% (active); `COC(=O)c1ccc(C2c3[nH]c4ccccc4c3C[C@H]3C(=O)N(CC4CCCO4)CC(=O)N23)cc1` (stereo partly specified): -26.4%.
Next, `O=C(Nc1cc(-c2ccccc2)nn1C1CCS(=O)(=O)C1)c1ccccc1F` (stereo unspecified): -4.62%; `CC(C)(C)n1nc(C2CC2)c(Br)c1NC(=O)c1ccccc1F`: 35.5% (active).
Regarding `CC(C)c1noc(-c2ccc(OCC(=O)Nc3ccccc3Br)cc2)n1`, the inhibition is 30.7% (active).
Next, `CCOC(=O)N1CCC(NC(=O)CCc2ccccc2)CC1`: 11.3%.
